Hit rate of the full screen: of about 310,000 compounds, about 18,000 (5.8%) were called active. Not shown: some 22% with an inconclusive outcome. This excerpt belongs to a sample that is enriched for actives. Values without a mark were called inactive. Calls follow the shape of the dose curve; as a rule, active = well fitted inhibition curve with a large enough effect; inconclusive = small, poorly fitted or top-dose-only effect, or another doubt; inactive = no such curve, though single readings can be large or run the other way.
assay: Primary qHTS for delayed death inhibitors of the malarial parasite plastid, 48 hour incubation; details: P. falciparum luciferase growth in erythrocytes; series mostly up to 28.7 µM; activity change, negative = inhibition: at the top concentration
Summary of the method: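 In quantitative HTS format, infected erythrocytes bearing luciferase-reporter parasites were treated for a single generation at 37 C. Luminescence after adding detection reagent served as the growth measure.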
% is scaled to controls: 0 for no effect and ±100 for the full control effect; potency is read from the fitted curve at half-maximal effect.

Row | Structure (SMILES) | activity change, negative = inhibition | Potency
1 | CCc1ccccc1NC(=O)NCCN1CCCCC1 | -1.62% | 
2 | Cc1nn(CC(=O)NCCc2ccccc2)c(=O)c2cc3occc3n12 | 22.7% | 
3 | CCn1c(COc2ccccc2)nnc1SCC(=O)NCc1ccco1 | 3.66% | 
4 | COc1nc(N=C(N)N)nc2c(C)cccc12 |  | 1.65 µM (active)
5 | COc1ccc(/C=N\NC(=O)c2sc(N)nc2C)cc1OC | 12.7% | 
6 | c1ccc(-c2cn3c(n2)CCc2ccc4cccnc4c2-3)cc1 |  | 10.4 µM (active)
7 | O=C(CCc1c[nH]c2ccccc12)NCCOc1ccccc1 | -18.4% | 
8 | CC(C)OC(=O)CN1C(=O)c2ccccc2C1=O | 11.9% | 
9 | CC(=O)c1cccc(NC(=O)C2CCN(C(=O)c3ccccc3Cl)CC2)c1 | 2.74% | 
10 | CCC(C)Sc1nc2c(cnn2-c2ccc(F)cc2)c(=O)[nH]1 (configuration not stated) | 18.2% | 
11 | Cn1c(=O)n(C)c2cc(S(=O)(=O)Nc3ccc(F)cc3)ccc21 | 0.288% | 
12 | CC1CN(C(=S)Nc2ccccc2F)CC(C)O1 (configuration not stated) | -5.26% | 
13 | Cc1cc(C(=O)NC2CCN(Cc3ccccc3)CC2)n[nH]1 | 9.09% | 
14 | CC1(C(=O)NNC(=S)NCC2CCCO2)CC1(Cl)Cl (configuration not stated) | -1.58% | 
15 | CC(C)Oc1ccc(CCc2nnc(SCC(=O)O)n2-c2ccccc2)cc1 | 1.18% [at 5.75 µM] | 
16 | CCOc1ccccc1Oc1cn[nH]c1-c1ccc(OC)cc1O |  | 11.7 µM (active)
17 | CCN1/C(=C/C(=S)Nc2ccccc2)Sc2ccccc21 | 4.72% | 
18 | O=C(NCc1ccc(Cl)cc1)C1CCN(S(=O)(=O)c2cccs2)CC1 | 9.93% | 
19 | Cc1cc(CNC(=O)C2CCC(=O)N(CCc3ccc(Cl)cc3)C2)no1 (configuration not stated) | -6.17% | 
20 | CC(C)CN(C(=O)CSc1ncnc2sccc12)C1CCS(=O)(=O)C1 (configuration not stated) | -15.5% | 
21 | CN(C)c1nccc(NCc2ccccc2)c1C#N | 12.3% | 
22 | COc1ccc(NC(=O)CSc2nnc(Cc3ccccc3)c(=O)n2N)cc1 | -26% | 
23 | C/C(=N\Nc1nncc2ccccc12)c1ccc(Cl)c([N+](=O)[O-])c1 | 50.4% | 
24 | Cc1ccc(/C([O-])=C(/C(=S)NCc2ccco2)[n+]2ccccc2)cc1[N+](=O)[O-] |  | 10.4 µM (active)
25 | CCN(Cc1ccccc1)S(=O)(=O)c1cc2c3c(c1)CCN3C(=O)CC2 | -3.66% | 
26 | Cc1ccc(C(=O)CSc2nnc(Cn3nnc4ccccc43)n2C)cc1 | 3.53% | 

Row | Structure (SMILES) | activity change, negative = inhibition | Potency
27 | CC(CN1CCOCC1)OC(=O)c1ccc(C(C)(C)C)cc1 (configuration not stated) | -8.18% | 
28 | CSCCC(NC(=O)COc1ccccc1)C(=O)OCCOc1ccc(F)cc1 (configuration not stated) | -6.23% | 
29 | CC(OC(=O)Cc1ccc(F)cc1)C(=O)N1CCc2ccccc21 (configuration not stated) | -0.0345% | 
30 | NC(=O)C1CCN(C(=O)c2cn(-c3ccccc3)nc2-c2cccnc2)CC1 | 20.7% | 
31 | O=C(CCl)Nc1cccc(CP(=O)(c2ccccc2)c2ccccc2)c1 |  | 10.4 µM (active)
32 | CC(C)Oc1ccc(CCC(=O)NNC(=S)NCc2ccccc2)cc1 |  | 1.65 µM (active)
33 | CC(C)c1c(C(=O)N/N=C/c2ccc(-c3ccccc3)cc2)nnn1-c1nonc1N | 13.7% | 
34 | Cc1ccc2nc(NC3=NCN(CCc4ccccc4)CN3)nc(C)c2c1 | 0% | 
35 | O=C(NCCc1ccccc1Cl)C1CCC(=O)N(CCCc2ccccc2)C1 (configuration not stated) | 18% | 
36 | CCOc1ccc(C(=O)NC(=S)Nc2ccc(N3CCOCC3)c(Cl)c2)cc1[N+](=O)[O-] | 0.0077% | 
37 | CC(C)CCN1CCC(C)(NC(=O)c2ccccc2)C1=O (configuration not stated) | 0% | 
38 | CCOC(=O)C1(Cc2cccc(OC)c2)CCCN(C(=O)CCSC)C1 (configuration not stated) | -11.8% | 
39 | COc1cc(NC(=O)c2cc([N+](=O)[O-])ccc2Br)ccc1NC(=O)c1ccco1 | 12.6% | 
40 | N#CCc1ccc(NC(=O)c2ccccc2C(=O)Nc2ccc(CC#N)cc2)cc1 | 20.5% | 
41 | COc1cccc(N(Cc2nnc3n2CCCCC3)C(=O)Nc2ccccc2F)c1 | 6.97% | 
42 | O=C(CNC(=O)c1cccnc1)N/N=C/c1cccnc1 | 2.56% [at 0.00184 µM] | 
43 | Cc1ccc(S(=O)(=O)N2CCCC(C(=O)N3CCN(C)CC3)C2)cc1 (configuration not stated) | 16.6% | 
44 | COc1ccc(OC)c(C2N(c3ccccn3)C(=O)C3CCCN32)c1 (configuration not stated) | 9.65% | 
45 | COc1ccccc1CCNC(=O)c1c(C)nn(CC(C)C)c1Cl | 2.24% | 
46 | COCCN(C(=O)CCC(=O)Nc1nccs1)C(C(=O)NCCC(C)C)c1ccc(F)cc1 (configuration not stated) | -3.76% | 
47 | CCn1c(SCC(=O)Nc2ccc3c(c2)OCCO3)nc2c(c1=O)SC(C)C2 (configuration not stated) | -28.5% | 
48 | O=C(NCc1ccccc1CN1CCCC1)c1cccc(S(=O)(=O)Nc2ccc(F)cc2)c1 |  | 13.1 µM (active)
49 | Cc1ccnc(N2CCN(C(=O)CSc3nc4ccccc4nc3N3CCCCC3)CC2)c1 |  | 13.1 µM (active)
50 | Cn1c(=O)oc2cc(S(=O)(=O)NCCC(=O)NCc3ccccc3Cl)ccc21 | 4.72% | 
51 | COc1ccc(C(=O)/C=C/c2cccnc2)c(OC)c1 |  | 11.7 µM (active)
52 | Cc1ccc(C(=O)NC(=S)Nc2ccc(N3CCOCC3)cc2)cc1 | 16.1% | 
